Measurements from PubChem BioAssay AID743279 (National Center for Advancing Translational Sciences (NCATS), 2014).
Out of some 360,000 compounds screened, about 17,000 (4.7%) were called active. Roughly 5% stayed inconclusive and do not appear here. This is one part of a sample in which actives are shown more often than they occur. No stated cut-off is given here; in the data, active means activity change below about -50%; inconclusive means mostly about -30% to -49%; inactive means weaker than that.
On the % scale 0 is the no-effect control and ±100 the full control effect.

Assay: qHTS for Inhibitors of Inflammasome Signaling: IL-1-beta AlphaLISA Primary Screen
Conditions: THP-1 LPS/ATP IL-1B secretion, 16 h; at 57.5 µM, stronger effect = lower value
Summary of the method: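 Secreted IL-1B measured by AlphaLISA bead assay after 16 h compound exposure of THP-1 cells; compounds (final up to 57.5 uM) added 1 h before LPS (250 ng/mL) and ATP (1.25 mM) stimulation; lower signal means less secretion.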
In the case of `C[C@@H]1CN([C@@H](C)CO)C(=O)c2cc(Br)cnc2O[C@H]1CN(C)Cc1ccc(-c2ccccc2)cc1`, the activity change is reported as -13.1% (inactive).
In the case of `CCn1c(/C=C/Nc2ccccc2)[n+](CC)c2ccc(C(=O)OCC(F)(F)F)cc21`, the activity change is reported as -98.2% (active).
With `O=[N+]([O-])c1ccc2c(c1)C(O)n1nc(-c3ccccc3)nc1S2` (stereo unspecified) the activity change was -8.59% (inactive).
With `CC(C)=CCCC1(C)C=Cc2c(ccc3c2[nH]c2cc(O)c(C)cc23)O1` (stereo unspecified) the activity change was -71.6% (active).
With `CC1=CC(C)(C)Nc2ccc(OC(=O)CN3C(=O)C4CCCCC4C3=O)cc21` (stereo unspecified) the activity change was -97.6% (active).
For `CCOCC(=O)Nc1ncc(S(=O)(=O)c2ccc([N+](=O)[O-])cc2)s1`, the activity change was 20.1% (inactive).
In the case of `CC1(C(=O)NS(=O)(=O)c2ccccc2)CCN1C(=O)Cc1ccc(-c2ccccc2)cc1` (stereo unspecified), the activity change is reported as -14.7% (inactive).
With `COc1ccc(C(=O)Nc2ccc3nc(N4CCCCC4)cc(C)c3c2)cc1OC` the activity change was 30.7% (inactive).
In the case of `CN(C)C(=O)c1cccc(-c2cnc3c(NC=O)cc(-c4ccc(C(=O)N5CCOCC5)cc4)cn23)c1`, the activity change is reported as -14.1% (inactive).
In the case of `CCOC(=O)c1cccc(NC(=O)CCn2nnc3ccccc32)c1`, the activity change is reported as -9.21% (inactive).
In the case of `O=C(Nc1ccc2c(c1)[C@@H]1C[C@@H](CC(=O)N3CCCCC3)O[C@@H](CO)[C@@H]1O2)NC1CCCCC1`, the activity change is reported as 7.94% (inactive).
With `CC(C)c1cc(C(=O)N(C)C2CCCN(Cc3ccccc3F)C2)n(C)n1` (stereo unspecified) the activity change was 41.9% (inactive).
For `O=C(NCC(c1ccco1)N1CCc2ccccc21)c1cccc(F)c1` (stereo unspecified), the activity change was -86.4% (active).
For `CSCCC(NC(=O)c1ccco1)C(=O)NCCc1ccc(F)cc1` (stereo unspecified), the activity change was -9.3% (inactive).
With `CCc1nc2c(OCCOc3ccccc3)cccn2c1N(C)C(=O)c1ccc(OC)cc1` the activity change was -0.0267% (inactive).
With `CCOC(=O)C1=C(O)/C(=C/c2cc(C)n(-c3ccccc3)c2C)N=C1C` the activity change was -9.27% (inactive).
With `COc1ccc(S(=O)(=O)N(C)CC(=O)N2CCCC2)cc1` the activity change was -1.23% (inactive).
In the case of `Cc1cc(C)nc(NC(=O)c2cccc([N+](=O)[O-])c2)c1`, the activity change is reported as -4.03% (inactive).
For `COc1cccc(C2c3[nH]c4ccccc4c3CCN2Cc2cccc(C)n2)c1` (stereo unspecified), the activity change was -5.35% (inactive).
In the case of `COc1cccc(NC(=O)COC(=O)CCOc2ccccc2OC)c1`, the activity change is reported as -1.64% (inactive).
For `COc1ccc(Cl)cc1C(=O)NNC(=S)NC(=O)/C=C/c1ccco1`, the activity change was 26.9% (inactive).
For `O=C(NCc1nnnn1-c1ccc(Cl)cc1)c1ccc([N+](=O)[O-])o1`, the activity change was -76.1% (active).
In the case of `CC(C)Oc1ccc(Oc2ccc(C(F)(F)F)cn2)cc1`, the activity change is reported as -23.6% (inactive).
With `COc1cc(C(=O)N(C)Cc2cccc(OC)c2OC)ccc1OCC(=O)Nc1cccc(C(F)(F)F)c1` the activity change was -57.3% (active).
For `O=C1OCCC1=COCCCCOC=C1CCOC1=O`, the activity change was 2.81% (inactive).
In the case of `COc1ccccc1NC1=NC(c2ccc(Cl)cc2)N=C(N)N1` (stereo unspecified), the activity change is reported as -13.3% (inactive).
For `CCc1nc2c(OCCc3cccc(OC)c3)cccn2c1N(C)C(=O)c1ccc(C)cc1`, the activity change was -7.64% (inactive).
For `C[C@@H]1CN([C@@H](C)CO)C(=O)CCCn2nncc2CO[C@H]1CN(C)C(=O)Nc1ccc(C(F)(F)F)cc1`, the activity change was -7.03% (inactive).
In the case of `N=C1c2ccccc2-c2ccccc21`, the activity change is reported as 3.3% (inactive).
With `Cc1ccc(C(CNC(=O)Nc2ccccc2)N2CCN(C)CC2)cc1` (stereo unspecified) the activity change was -19.3% (inactive).
With `CCC(CO)Oc1cc(NC(=O)c2ccc(Cl)cc2)c2ncn(C(C)C)c2c1` (stereo unspecified) the activity change was -3.64% (inactive).
For `CSc1nc(-c2ccccc2)nc(C(Cl)Cl)n1`, the activity change was -99.1% (active).
With `C[C@H]1CN([C@@H](C)CO)C(=O)CCCn2cc(nn2)CO[C@@H]1CN(C)S(=O)(=O)c1ccc(-c2ccccc2)cc1` the activity change was 0% (inactive).
For `COc1ccc([C@H]2N[C@]3(CCCN(Cc4ccco4)C3=O)[C@H]3C(=O)N(C)C(=O)[C@@H]23)cc1`, the activity change was -4.35% (inactive).
With `O=C(c1ccc2c(c1)C(=O)N(c1ccc(Cl)cc1)C2=O)N1CCN(c2ccccn2)CC1` the activity change was 15.8% (inactive).
In the case of `Cc1ccc([C@H]2N[C@]3(CCCN(Cc4ccccc4)C3=O)[C@H]3C(=O)N(Cc4ccccc4)C(=O)[C@@H]23)cc1`, the activity change is reported as 19.2% (inactive).
For `C[C@@H]1CN([C@H](C)CO)C(=O)c2cc(-c3ccc(F)cc3)cnc2O[C@H]1CN(C)C(=O)c1ccc(F)cc1`, the activity change was -10.1% (inactive).
With `CCOc1ccccc1N1CCN(C(=O)COc2ccc3c(C)cc(=O)oc3c2)CC1` the activity change was 23% (inactive).
For `CC(C)C[C@@H]1COc2cc(N3CCC[C@@H]3CO)ccc2S(=O)(=O)N1`, the activity change was 24.4% (inactive).
For `COC(=O)[C@]12CCCCC=C1N(Cc1ccco1)C(=O)[C@H](CC(=O)NCCCCc1ccccc1)C2`, the activity change was 4% (inactive).
In the case of `C[C@]12CC[C@H](O)CC1=CCC1C2CC[C@@]2(C)C1CC[C@@H]2NC(=O)CCC(=O)O` (stereo partly specified), the activity change is reported as 14.7% (inactive).
For `O=C1CS(=O)CN1c1ccc(Oc2ccccc2)cc1` (stereo unspecified), the activity change was 15% (inactive).
With `Nc1ncnc2c1ncn2[C@@H]1O[C@H](C(=O)NS(=O)(=O)c2c(Cl)nc3sccn23)[C@@H](O)[C@H]1O` the activity change was -13.5% (inactive).
In the case of `O=C(C1CC1)N1N=C2CCCCC2C1(O)C(F)(F)F` (stereo unspecified), the activity change is reported as -13% (inactive).
For `CCOC(=O)C1=C(COC(=O)[C@H](C)NS(=O)(=O)c2ccccc2F)NC(=O)NC1C` (stereo partly specified), the activity change was -51.3% (active).
With `O=C1N[C@@H](c2ccccc2)COC(=O)[C@H](Cc2ccc(F)cc2)C/C=C\C[C@@H]1CC(=O)N(CCO)Cc1ccccc1` the activity change was -68.1% (active).
For `COc1ccc(C(CNC(=O)COc2ccccc2OC)N2CCCCC2)cc1` (stereo unspecified), the activity change was -6.28% (inactive).
For `O=C(NCCCN1CCOCC1)c1cn(-c2ccccc2)nc1-c1ccc(F)cc1`, the activity change was -7.44% (inactive).
With `O=C(NN=CC=Cc1ccccc1)C(O)C(O)C(=O)NN=CC=Cc1ccccc1` (stereo unspecified) the activity change was -17.2% (inactive).
With `COc1ccc(Cl)cc1C=CC=Nc1ccc(S(N)(=O)=O)cc1` the activity change was -101% (active).
In the case of `O=C(NCc1ccco1)/C(=C\c1cccc([N+](=O)[O-])c1)NC(=O)c1ccco1`, the activity change is reported as 29.6% (inactive).
For `C(#CCN1CCOCC1)CCCN1CCOCC1`, the activity change was 26% (inactive).
In the case of `COc1ccc(CCNC(=O)C(Sc2ccccn2)c2ccccc2)cc1OC` (stereo unspecified), the activity change is reported as -6.65% (inactive).
With `O=C(/C=C/c1ccco1)NC(=S)Nc1ccccc1Br` the activity change was -18.4% (inactive).
For `Cc1ccc(S(=O)(=O)N2CCC(C(=O)NCCC3=CCCCC3)CC2)cc1C`, the activity change was -2.64% (inactive).
For `O=C(COc1ccc(Br)cc1)OCC(=O)c1ccc[nH]1`, the activity change was -7.68% (inactive).
For `CCCCOCCCNC(=O)C[C@@H]1C[C@@]2(C(=O)OCC)CCCC=C2N(CCC2=CCCCC2)C1=O`, the activity change was -27.8% (inactive).
For `CCOC(=O)C(C(=O)OCC)C(C#N)c1ccccc1` (stereo unspecified), the activity change was -20.8% (inactive).
For `O=C1/C(=C\c2cccnc2)CN(Cc2ccccc2)C/C1=C\c1cccnc1`, the activity change was -107% (active).
For `CCOc1ccc(C(O)Cc2nc3ccccc3n2C)cc1` (stereo unspecified), the activity change was -16% (inactive).
With `CCC(CC)C(C(=O)NC1CCCC1)N1CCN(c2cc(C)nc3ccccc23)CC1` (stereo unspecified) the activity change was -20.5% (inactive).
For `CCCC(=O)n1nc(NCc2ccc(OC)cc2)nc1NCc1ccc(OC)cc1`, the activity change was 15.3% (inactive).
For `O=C(Nc1cccc(C(=O)O)c1)/C(=C\c1ccccc1)NC(=O)c1ccc(Br)o1`, the activity change was -24.2% (inactive).
With `C=CCn1c(COc2ccc(F)cc2)nnc1SCC(=O)Nc1cccc(S(N)(=O)=O)c1` the activity change was -56.5% (active).
With `N#Cc1nc(COc2ccc(Cl)cc2)oc1N1CCCC1` the activity change was -69.8% (active).
With `CC(C)(C)CC(=O)Nc1nc(C(N)Cc2ccc(C(F)(F)F)cc2)cs1` (stereo unspecified) the activity change was -83.8% (active).
For `CC(C)Cc1nnc(NC(=O)CCc2ccccc2)s1`, the activity change was 8.78% (inactive).
For `CC(C)CN1C(=O)CN(S(C)(=O)=O)CC1(C)C(=O)NCc1ccccc1` (stereo unspecified), the activity change was 37.5% (inactive).
With `CNC[C@H]1OCc2cnnn2CCCC(=O)N([C@H](C)CO)C[C@@H]1C` the activity change was -6.3% (inactive).
With `CC1CC(C)CN(c2ccc(S(=O)(=O)N3CCOCC3)cc2)C1` (stereo unspecified) the activity change was -9.62% (inactive).
With `O=C(c1cc(Cl)cc(Cl)c1)N1CCC(=O)N(C(COCc2ccccc2)Cc2ccccc2)CC1` (stereo unspecified) the activity change was -74.4% (active).
